An excerpt weighted towards active compounds, which were near 8% of everything screened.
RORg inh – inhibitors of mouse ROR gamma transcriptional activity | P51450 | 310,000 tested, 5.4% active | Potency, µM (top dose mostly 53.6 µM), for inactives: top-dose activity change, negative = inhibition, hits mostly inhibitors | Drosophila S2 Gal4-RORgamma UAS-luciferase reporter, 20 h; also: potency is read from the fitted curve at half-maximal effect; nearly all actives have a fitted effect of over 60% in size
Target sequence (P51450 whole entry, looked up, the tested form may be a part): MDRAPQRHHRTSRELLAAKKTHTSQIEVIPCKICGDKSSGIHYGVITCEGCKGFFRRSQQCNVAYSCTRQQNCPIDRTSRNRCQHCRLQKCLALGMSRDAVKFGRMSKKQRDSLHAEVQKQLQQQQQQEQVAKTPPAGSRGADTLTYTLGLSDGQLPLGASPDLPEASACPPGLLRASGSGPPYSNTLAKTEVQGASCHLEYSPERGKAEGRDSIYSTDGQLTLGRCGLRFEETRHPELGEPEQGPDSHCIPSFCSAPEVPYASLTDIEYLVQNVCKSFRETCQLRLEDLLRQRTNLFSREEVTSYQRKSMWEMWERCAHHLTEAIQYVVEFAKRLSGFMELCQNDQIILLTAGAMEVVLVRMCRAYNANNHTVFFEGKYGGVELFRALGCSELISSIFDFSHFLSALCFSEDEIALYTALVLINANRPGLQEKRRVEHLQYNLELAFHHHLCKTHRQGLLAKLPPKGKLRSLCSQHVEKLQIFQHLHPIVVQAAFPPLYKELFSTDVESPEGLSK
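Read-out: Photinus luciferase luminescence; inhibitors lower reporter signal. Insect Schneider cells with Gal4-ROR gamma fusion under metallothionein promoter, UAS reporter; 700 uM final copper sulfate induction, 20 hr, ambient temperature.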
ELG1 DNA repair – blocks ELG1-dependent DNA repair in HEK293T cells. HEK293T ELG1-luciferase reporter, luminescence, 16 h; DNA damage induced by 5-fluorouridine. Potency, µM (titrated, usually from 46.1 µM), inactives show at the highest dose activity change, negative = inhibition, hits mostly inhibitors. 330,000 tested, 2.3% active. AID 504467; also: potency is read from the fitted curve at half-maximal effect; nearly all actives have a fitted effect of over 55% in size
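5-Fluorouridine DNA damage + compound/DMSO, 2,000 cells/well, 16 h, 37 °C/5% CO2. ONE-Glo, 30 min RT, luminescence. Readout = decrease in reporter signal.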
TSHR antagonist – human thyrotropin receptor antagonism. P16473. TSHR-expressing cells, TSH-stimulated cAMP HTRF, 2 h; hits give low values. activity change, negative = inhibition, % at 11.5 µM. 330,000 tested, 0.2% active;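 active = activity change below a set negative limit, meaning inhibition stronger than a set level, cut at about -70% in these data; inconclusive = activity change between two set negative limits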
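TSHR-expressing cells were treated with compounds, then stimulated with TSH at EC80 (4nM final) for 2 hours at 37 deg C. Cellular cAMP was measured by HTRF competition between lysate cAMP and cAMP-d2 for a cryptate-labelled anti-cAMP antibody.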
Gal4-VP16 FLuc – inhibits Gal4-VP16 luciferase reporter, ROR gamma counter-screen; Drosophila S2 Gal4-VP16 UAS-luciferase, luminescence, 20 h; Potency, µM (series often up to 53.6 µM), for the others: at the highest dose activity, negative = inhibition, most hits filed as inhibitors; AID 2546; 310,000 tested, 3.5% active;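 also: Gal4-VP16 expression switched on by copper sulfate through the metallothionein promoter; potency is read from the fitted curve at half-maximal effect; nearly all actives have a fitted effect of over 50% in size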
FBPA coupling cs – inhibits coupling enzyme system, counter-screen for aldolase hits; coupling enzyme system counterscreen, AmpLite Red fluorescence; activity change, negative = inhibition, % at 58.2 µM, hits read low; 290,000 tested, 0.67% active; AID 2472; in the data active = activity change below about -30%
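Counterscreen of the coupled detection system alone, without aldolase: glyceraldehyde-3-phosphate coupling enzymes plus AmpLite Red readout. Compounds at 57.5 uM final, 10 min RT preincubation, 20 min RT reaction, fluorescence 525/598 nm.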
An asterisk follows results filed as active; ? = inconclusive; . = no result given; ! = not confirmed by another sample; [ ] = dose if it differs, or a comment. Unless noted, calls follow the shape of the dose curve; as a rule, active = well fitted curve in the direction sought with a large enough effect; inconclusive = small, poorly fitted or top-dose-only effect, or another doubt; inactive = no such curve, though single readings can be large; an effect the other way counts as inactive or inconclusive. % is scaled to controls: 0 for no effect and ±100 for the full control effect.

SMILES | RORg inh | ELG1 DNA repair | TSHR antagonist | Gal4-VP16 FLuc | FBPA coupling cs
Cc1ccc(/C=c2/sc3nnc(-c4ccccc4Cl)n3c2=O)o1 | 4.5µM* | 3% | 0 | ? | -9
CCOC(=O)N1CCC(Nc2c(-c3ccccc3)c(=O)c2=O)CC1 | 16% | -15% | 2 | 1% | 2
COC(=O)N1C(=O)[C@](c2ccsc2)(C(C)C)N1C(=O)OC | 2% | ? | -17 | -2% | -6
C=C1C(=O)C=C2CN(C(=O)c3ccccc3)[C@@](Cc3ccc(OC)cc3)(C(=O)OC)[C@@H]12 | 4µM* | . | . | 0.71µM* | -1
O=C(N/N=C/c1ccc[nH]1)c1ccccc1[N+](=O)[O-] | ? | 3% | 2 | -88% | -16
Cc1cc(C(=O)N2CCN(S(=O)(=O)c3ccc(C)c(C)c3)CC2)no1 | . | 0% | -1 | . | .
O=C(CSc1nnc(-c2cccs2)n1Cc1ccco1)Nc1ccc2c(c1)OCO2 | 12% | 15µM* | -7 | -17% | 4
CSCCC(NC(=O)c1ccccc1Cl)C(=O)Nc1ccncc1 (stereo unspecified) | . | -5% | -1 | . | .
CCN=c1scc(-c2ccccc2)n1/N=C/c1ccccn1 | 4.5µM* | ? | -45 | 7.9µM* | -3
CC(C)NCC(O)c1ccc(O)c(O)c1 (stereo unspecified) | -11% | 19% | -13 | -1% | -10
CCOC(=O)C1CCCCN1C(=O)c1ccc2nc(Cc3ccc(OC)cc3)oc2c1 (stereo unspecified) | 28% | -6% | -8 | 0% | .
Clc1ccc(COn2c(-c3ccc(Cl)cc3)nc3ccccc32)cc1 | 11µM* | 16% | -5 | 21% | 0
COc1ccc(NCc2ccccc2[N+](=O)[O-])cc1OC | 4% | -17% | -2 | 4% | -40*
CC(C)NC(=O)c1ccc2c3n(nc2c1)-c1ccccc1CO3 | 4µM* | ? | 5 | 4.5µM* | 1
O=c1c(-c2ccc(Cl)cc2)nc2cnc(N3CCNCC3)nc2n1Cc1ccc(F)cc1 | -30% | . | . | -24% | 0
COc1ccccc1NS(=O)(=O)c1ccc(N/N=C/C=C/c2ccccc2[N+](=O)[O-])c([N+](=O)[O-])c1 | 5% | -8% | -10 | -1% | -1
Cc1cccc(CS(=O)(=O)Cc2ccc(C(=O)NCc3ccccc3)o2)c1 | 11% | ? | -5 | -4% | .
COc1ccc(NC(=O)c2cccc([N+](=O)[O-])c2)cc1 | 0% | ? | 10 | -10% | 2
O=c1c2c3c(sc2n2c(=S)[nH]nc2n1-c1ccccc1)CCC3 | 0% | 0% | -5 | 6% | 4
Cc1cc(C(=O)N2CCCC(Nc3ccccc3)C2)c2ccc(F)cc2n1 (stereo unspecified) | 0% | 2% | -1 | 2% | 2
Cc1ccc(CNC(=O)Cc2csc(Nc3nc(=S)[nH]c4ccccc34)n2)cc1 | 1.4µM* | -1% | 1 | 7.1µM* | 0
O=C(Cn1c(=S)[nH]c2ccccc21)c1ccccc1 | 10µM* | 2% | 19 | ? | 0
COc1ccc(CCNC(=O)c2cccc3c2C(=O)N(C2CCCCC2)C3)cc1OC | 24% | ? | -78* | 11% | .
CN1/C(=C/C(=O)C2CC2)C(C)(C)c2ccccc21 | -6% | 10% | 2 | ? | 0
CC(C)N1C(=O)N(c2cccc(Cl)c2)C(C)(O)CC1(C)C (stereo unspecified) | 7.9µM* | -11% | 3 | -3% | 2
SMILES | RORg inh | ELG1 DNA repair | TSHR antagonist | Gal4-VP16 FLuc | FBPA coupling cs
COc1ccccc1C(C[N+](=O)[O-])c1c(N)n(C)c(=O)n(C)c1=O (stereo unspecified) | ? | ? | -39 | 14µM* | 3
CC(C)(CNC(=O)c1cc([N+](=O)[O-])ccc1N1CCC(Cc2ccccc2)CC1)N1CCOCC1 | . | 21µM* | -2 | . | .
CC(=O)NCc1ccc(C(=O)CN2C(=O)NC3(CCCCC3C)C2=O)s1 (stereo unspecified) | . | 19% | 0 | . | .
O=C(CSc1nnc(-c2cccs2)n1C1CC1)NC1CCS(=O)(=O)C1 (stereo unspecified) | . | ? | 7 | . | .
CCOC(=O)c1cnc2c(OC)cccc2c1N1CCN(c2ccccc2OC)CC1 | -41% | 10µM* | 11 | -10% | -5
CNC(=O)c1ccsc1NC(=O)C1CCN(S(=O)(=O)c2ccc(Cl)s2)CC1 | . | 18µM* | -14 | . | .
CCCCN(C(=O)c1ccc(N2CCCC2=O)cc1)c1c(N)n(CCC)c(=O)[nH]c1=O | . | 7% | 6 | . | .
CC(C)=N/N=C1\NC(=O)C(C)S1 (stereo unspecified) | 11µM* | 18% | -4 | ? | -1
Cc1cc(C)c(C#N)c(SCc2cn3c(C)cccc3n2)n1 | 11µM* | ? | 33 | ? | 0
COc1ccc(OCC(=O)Nc2nc3ccccc3[nH]2)cc1 | 0.79µM* | ? | 4 | 7% | 1
Cc1cc(C(=O)Nc2ccncc2)c2ccccc2n1 | 41% | 23µM* | 9 | -8% | .
Cc1ccccc1-c1nc(CN(Cc2c(C)nn(C)c2C)C2CC2)c(C)o1 | 5.6µM* | ? | -13 | 13µM* | -1
Cc1cc(C)cc(-n2c(C)cc(/C=N/NC(=O)c3ccncc3)c2C)c1 | 7.1µM* | 2% | -3 | -8%[10 µM] | -2
CCOC(=O)C1=C(OCc2ccc(Cl)cc2)C2C=C(C)C=CC2N=C1 (stereo unspecified) | 1% | 16µM* | 7 | 5% | 4
Cc1oc(C)c2c(=O)ccc3c(c12)OC(N)=C(C#N)C3c1ccc(F)cc1 (stereo unspecified) | -26% | 0% | 9 | -14% | -43*
Oc1cccc(/C=N/Nc2cccc3cccnc23)c1 | 7.1µM* | ? | -11 | ? | 0
O=C(Cc1cccs1)NNC(=S)NCc1ccc(Cl)cc1 | 4µM* | 7% | -2 | -15% | 0
COc1ccc(N2CCN(C(=O)c3cc(S(=O)(=O)N4CCCCCC4)ccc3OC)CC2)cc1 | . | -10% | 13 | . | .
COc1ccc(-c2cn(-c3ccc(C)c(Cl)c3)c(=S)[nH]2)cc1OC | ? | 12% | -7 | 10µM* | 0
CCOC(=O)c1cc2c(ccn2C)n1Cc1ccc(Cl)cc1 | ? | 8% | -10 | -4% | -22
CC(=O)O[C@](C)(CCC=C(C)C)C1CC=C(C)CC1 (stereo partly specified) | -16% | . | . | 4% | 3
COCCC1CCCCN1C(=O)c1cc(COc2ccc(-n3cncn3)cc2)on1 (stereo unspecified) | 0% | ? | -28 | 8.9µM* | .
COc1ccc(S(=O)(=O)N2CCC(C(=O)NCCC(=O)NC3CC3)CC2)cc1 | 4% | ? | 15 | 5% | 0
CCNC(=S)NNC(=O)c1cc(-c2cccc(OCC)c2)nc2ccccc12 | 13µM* | ? | -10 | ? | 2
CC1=CN2C(=N)/C(=C/c3cn(CCCOc4ccccc4C)c4ccccc34)C(=O)N=C2S1 | ? | ? | 1 | ? | 1
COc1ccccc1N1CCN(c2cc(=O)n(-c3ccc(Br)cc3)c(=O)[nH]2)CC1 | -5% | -7% | 12 | -1% | 4
O=C(O)c1ccccc1OS(=O)(=O)O | 3% | . | . | -3% | 4
